# Experimental data from the supplement of paper PMC8728848.
# The full list was thinned out, with the strongest signals kept by preference.
# B1: Als3-41 (Candida albicans) (protein)
# chain: KTITGVFNSFNSLTWSNAATYNYKGPGTPTWNAVLGWSLDGTSASPGDTFTLNMPCVFKFTTSQTSVDLTAHGVKYATCQFQAGEEFMTFSTLTCTVSNTLTPSIKALGTVTLPLAFNVGGTGSSVDLEDSKCFTAGTNTVTFNDGGKKISINVDFERSNVDPKGYLTDSRVIPSLNKVSTLFVAPQCANGYTSGTMGFANTYGDVQIDCSNIHVGITKGLNDWNYPVSSESFSYTKTCSSNGIFITYKNVPAGYRPFVDAYISATDVNSYTLSYANEYTCAGGYWQRAPFTLRWTGYRNSDAGSNGIVIVATTRTVTDSTTAVTTLPFDPNRDKTKTIEILKPIPTTTITTSYVGVTTSYLTKTAPIGETATVIVD
# B2: CV-IIL (Chromobacterium violaceum) (protein)
# chain: AQQGVFTLPARINFGVTVLVNSAATQHVEIFVDNEPRAAFSGVGTGDNNLGTKVINSGSGNVRVQITANGRQSDLVSSQLVLANKLNLAVVGSEDGTDMDYNDSIVILNWPLG
# Tests used:
# Test in all cases: glycan array binding signal (z-score within array); higher = stronger binding
# Settings in all cases: glycan notation: IUPAC condensed, linker removed
# [1] = target: Fuc(a1-2)Gal(b1-3)GlcNAc
# Procedure, shortened: (§1)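 Glycan array data came from 3228 arrays in the Consortium for Functional Glycomics database, and only arrays with an available protein sequence were kept. Glycan names were put into IUPAC-condensed notation, and columns mapping to the same glycan were averaged. The binding signal is a within-array Z-score, averaged across arrays of one protein sequence run at different concentrations or buffers and across linkers. A negative Z-score can be read as non-binding.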
# [2] = target: Fuc(a1-2)Gal(b1-3)GlcNAc(b1-2)Man(a1-3)[Fuc(a1-2)Gal(b1-3)GlcNAc(b1-2)Man(a1-6)]Man(b1-4)GlcNAc(b1-4)[Fuc(a1-6)]GlcNAc
# Procedure, shortened: as §1
# [3] = target: Fuc(a1-2)Gal(b1-3)GlcNAc(b1-3)Gal(b1-4)Glc
# Procedure, shortened: as §1
# [4] = target: Fuc(a1-2)Gal6S(b1-3)GlcNAc
# Procedure, shortened: as §1
# [5] = target: Fuc(a1-2)[Gal(a1-3)]Gal(b1-4)GlcNAc(b1-2)Man(a1-3)[Fuc(a1-2)[Gal(a1-3)]Gal(b1-4)GlcNAc(b1-2)Man(a1-6)]Man(b1-4)GlcNAc(b1-4)GlcNAc
# Procedure, shortened: as §1
# [6] = target: Fuc(a1-2)[Gal(a1-3)]Gal(b1-4)GlcNAc(b1-3)[Fuc(a1-2)[Gal(a1-3)]Gal(b1-4)GlcNAc(b1-6)]GalNAc
# Procedure, shortened: as §1
# [7] = target: Fuc(a1-2)[Gal(a1-3)]Gal(b1-4)GlcNAc(b1-6)GalNAc
# Procedure, shortened: as §1
# [8] = target: Fuc(a1-2)[GalNAc(a1-3)]Gal(b1-3)GlcNAc(b1-2)Man(a1-3)[Fuc(a1-2)[GalNAc(a1-3)]Gal(b1-3)GlcNAc(b1-2)Man(a1-6)]Man(b1-4)GlcNAc(b1-4)GlcNAc
# Procedure, shortened: as §1
# [9] = target: Fuc(a1-2)[GalNAc(a1-3)]Gal(b1-4)GlcNAc(b1-2)Man(a1-3)[Fuc(a1-2)[GalNAc(a1-3)]Gal(b1-4)GlcNAc(b1-2)Man(a1-6)]Man(b1-4)GlcNAc(b1-4)[Fuc(a1-6)]GlcNAc
# Procedure, shortened: as §1
# [10] = target: Fuc(a1-2)[GalNAc(a1-3)]Gal(b1-4)GlcNAc(b1-3)Gal(b1-4)GlcNAc(b1-3)Gal(b1-4)GlcNAc
# Procedure, shortened: as §1
# [11] = target: Fuc(a1-3)[Gal(b1-4)]GlcNAc(b1-3)Gal(b1-3)[Fuc(a1-4)]GlcNAc
# Procedure, shortened: as §1
# [12] = target: Fuc(a1-3)[Gal3S(b1-4)]GlcNAc6S
# Procedure, shortened: as §1
# [13] = target: Fuc(a1-4)GlcNAc
# Procedure, shortened: as §1
# [14] = target: Gal(a1-2)Gal
# Procedure, shortened: as §1
# [15] = target: Gal(b1-2)Gal
# Procedure, shortened: as §1
# [16] = target: Gal(b1-3)GlcNAc(b1-3)Gal(b1-4)GlcNAc(b1-2)[Gal(b1-3)GlcNAc(b1-3)Gal(b1-4)GlcNAc(b1-6)]Man(a1-6)[Gal(b1-3)GlcNAc(b1-3)Gal(b1-4)GlcNAc(b1-2)Man(a1-3)]Man(b1-4)GlcNAc(b1-4)[Fuc(a1-6)]GlcNAc
# Procedure, shortened: as §1
# [17] = target: Gal(b1-3)[Fuc(a1-4)]GlcNAc
# Procedure, shortened: as §1
# [18] = target: Gal(b1-3)[Neu5Ac(b2-6)]GalNAc
# Procedure, shortened: as §1
# [19] = target: Gal(b1-4)GlcNAc(b1-2)Man(a1-6)[GlcNAc(b1-2)Man(a1-3)]Man(b1-4)GlcNAc(b1-4)GlcNAc
# Procedure, shortened: as §1
# [20] = target: Gal(b1-4)GlcNAc(b1-3)Gal(b1-4)GlcNAc(b1-2)Man(a1-3)[Gal(b1-4)GlcNAc(b1-3)Gal(b1-4)GlcNAc(b1-2)Man(a1-6)]Man(b1-4)GlcNAc(b1-4)GlcNAc
# Procedure, shortened: as §1
# [21] = target: Gal(b1-4)GlcNAc(b1-3)Gal(b1-4)GlcNAc(b1-3)Gal(b1-4)GlcNAc(b1-2)Man(a1-3)[Gal(b1-4)GlcNAc(b1-3)Gal(b1-4)GlcNAc(b1-3)Gal(b1-4)GlcNAc(b1-2)Man(a1-6)]Man(b1-4)GlcNAc(b1-4)GlcNAc
# Procedure, shortened: as §1
# [22] = target: Gal(b1-4)GlcNAc(b1-3)Gal(b1-4)GlcNAc(b1-3)Gal(b1-4)GlcNAc(b1-3)Gal(b1-4)GlcNAc(b1-3)Gal(b1-4)GlcNAc(b1-2)Man(a1-3)[Gal(b1-4)GlcNAc(b1-3)Gal(b1-4)GlcNAc(b1-3)Gal(b1-4)GlcNAc(b1-3)Gal(b1-4)GlcNAc(b1-3)Gal(b1-4)GlcNAc(b1-2)Man(a1-6)]Man(b1-4)GlcNAc(b1-4)GlcNAc
# Procedure, shortened: as §1
# [23] = target: Gal(b1-4)GlcNAc(b1-3)Gal(b1-4)GlcNAc(b1-3)Gal(b1-4)GlcNAc(b1-3)Gal(b1-4)GlcNAc(b1-3)Gal(b1-4)GlcNAc(b1-2)[Gal(b1-4)GlcNAc(b1-3)Gal(b1-4)GlcNAc(b1-3)Gal(b1-4)GlcNAc(b1-3)Gal(b1-4)GlcNAc(b1-3)Gal(b1-4)GlcNAc(b1-6)]Man(a1-6)[Gal(b1-4)GlcNAc(b1-3)Gal(b1-4)GlcNAc(b1-3)Gal(b1-4)GlcNAc(b1-3)Gal(b1-4)GlcNAc(b1-3)Gal(b1-4)GlcNAc(b1-2)Man(a1-3)]Man(b1-4)GlcNAc(b1-4)[Fuc(a1-6)]GlcNAc
# Procedure, shortened: as §1
# [24] = target: Gal(b1-4)GlcNAc(b1-3)[Fuc(a1-3)GlcNAc(b1-6)]Gal(b1-4)Glc
# Procedure, shortened: as §1
# [25] = target: Gal3S(b1-4)Glc6S
# Procedure, shortened: as §1
# [26] = target: GalNAc(b1-4)GlcNAc
# Procedure, shortened: as §1
# [27] = target: GalNAc(b1-4)GlcNAc6S
# Procedure, shortened: as §1
# [28] = target: GlcNAc(b1-2)[GlcNAc(b1-4)]Man(a1-3)[GlcNAc(b1-4)][GlcNAc(b1-2)[GlcNAc(b1-6)]Man(a1-6)]Man(b1-4)GlcNAc(b1-4)[Fuc(a1-6)]GlcNAc
# Procedure, shortened: as §1
# [29] = target: GlcNAc(b1-3)Gal(b1-4)GlcNAc(b1-2)[GlcNAc(b1-3)Gal(b1-4)GlcNAc(b1-6)]Man(a1-6)[GlcNAc(b1-3)Gal(b1-4)GlcNAc(b1-2)Man(a1-3)]Man(b1-4)GlcNAc(b1-4)GlcNAc
# Procedure, shortened: as §1
# [30] = target: GlcNAc(b1-3)Gal(b1-4)GlcNAc(b1-3)Gal(b1-4)GlcNAc(b1-2)Man(a1-3)[GlcNAc(b1-3)Gal(b1-4)GlcNAc(b1-3)Gal(b1-4)GlcNAc(b1-2)Man(a1-6)]Man(b1-4)GlcNAc(b1-4)GlcNAc
# Procedure, shortened: as §1
# [31] = target: Fuc(a1-2)Gal(b1-3)[Fuc(a1-4)]GlcNAc
# Procedure, shortened: as §1
# [32] = target: Fuc(a1-2)Gal(b1-4)GlcNAc
# Procedure, shortened: as §1
# [33] = target: Fuc(a1-2)[Gal(a1-4)]Gal(b1-4)GlcNAc
# Procedure, shortened: as §1
# [34] = target: Fuc(a1-2)[GalNAc(a1-4)]Gal(b1-4)GlcNAc
# Procedure, shortened: as §1
# [35] = target: Gal(a1-3)Gal(b1-4)GlcNAc
# Procedure, shortened: as §1
# [36] = target: Gal(a1-4)GlcNAc
# Procedure, shortened: as §1
# [37] = target: Gal4S(b1-4)GlcNAc
# Procedure, shortened: as §1
# [38] = target: GalNAc(a1-3)Gal
# Procedure, shortened: as §1
# [39] = target: Glc(a1-4)Glc
# Procedure, shortened: as §1
# [40] = target: GlcNAc(a1-6)Gal(b1-4)GlcNAc
# Procedure, shortened: as §1
# [41] = target: Kdn(a2-3)Gal(b1-4)GlcNAc
# Procedure, shortened: as §1
# [42] = target: Man(a1-2)Man(a1-3)Man
# Procedure, shortened: as §1
# [43] = target: Man(a1-3)[Man(a1-6)]Man
# Procedure, shortened: as §1
# [44] = target: Man(a1-3)[Man(a1-6)]Man(b1-4)GlcNAc(b1-4)GlcNAc
# Procedure, shortened: as §1
# [45] = target: Neu5Ac(a2-3)Gal(b1-4)GlcNAc(b1-3)Gal(b1-4)GlcNAc
# Procedure, shortened: as §1
# [46] = target: Neu5Ac(a2-8)Neu5Ac(a2-3)[GalNAc(b1-4)]Gal(b1-4)Glc
# Procedure, shortened: as §1
# [47] = target: Neu5Ac(a2-8)Neu5Ac(a2-8)Neu5Ac
# Procedure, shortened: as §1
# [48] = target: Neu5Ac9Ac(a2-6)Gal(b1-4)GlcNAc
# Procedure, shortened: as §1
binder,measurement,setting,value
B1,glycan array binding signal (z-score),[1],-0.256
same,glycan array binding signal (z-score),[2],-0.306
same,glycan array binding signal (z-score),[3],-0.317
same,glycan array binding signal (z-score),[4],-0.047
same,glycan array binding signal (z-score),[5],-0.283
same,glycan array binding signal (z-score),[6],1.91
same,glycan array binding signal (z-score),[7],-0.229
same,glycan array binding signal (z-score),[8],-0.203
same,glycan array binding signal (z-score),[9],-0.001
same,glycan array binding signal (z-score),[10],1.63
same,glycan array binding signal (z-score),[11],-0.315
same,glycan array binding signal (z-score),[12],1.6
same,glycan array binding signal (z-score),[13],7.63
same,glycan array binding signal (z-score),[14],-0.006
same,glycan array binding signal (z-score),[15],-0.182
same,glycan array binding signal (z-score),[16],0.669
same,glycan array binding signal (z-score),[17],-0.315
same,glycan array binding signal (z-score),[18],-0.359
same,glycan array binding signal (z-score),[19],-0.102
same,glycan array binding signal (z-score),[20],6.2
same,glycan array binding signal (z-score),[21],2.56
same,glycan array binding signal (z-score),[22],1.05
same,glycan array binding signal (z-score),[23],-0.117
same,glycan array binding signal (z-score),[24],-0.31
same,glycan array binding signal (z-score),[25],-0.151
same,glycan array binding signal (z-score),[26],0.551
same,glycan array binding signal (z-score),[27],1.79
same,glycan array binding signal (z-score),[28],-0.311
same,glycan array binding signal (z-score),[29],1.97
same,glycan array binding signal (z-score),[30],2.21
B2,glycan array binding signal (z-score),[1],2.67
same,glycan array binding signal (z-score),[31],2.2
same,glycan array binding signal (z-score),[32],2.98
same,glycan array binding signal (z-score),[33],1.68
same,glycan array binding signal (z-score),[34],1.2
same,glycan array binding signal (z-score),[35],-0.501
same,glycan array binding signal (z-score),[36],-0.501
same,glycan array binding signal (z-score),[37],-0.501
same,glycan array binding signal (z-score),[38],-0.502
same,glycan array binding signal (z-score),[39],-0.49
same,glycan array binding signal (z-score),[40],-0.501
same,glycan array binding signal (z-score),[41],-0.502
same,glycan array binding signal (z-score),[42],1.55
same,glycan array binding signal (z-score),[43],2.82
same,glycan array binding signal (z-score),[44],2.82
same,glycan array binding signal (z-score),[45],-0.498
same,glycan array binding signal (z-score),[46],-0.501
same,glycan array binding signal (z-score),[47],-0.501
same,glycan array binding signal (z-score),[48],-0.502
